# Pf Dd2 growth – qHTS Primary assay for Inhibitors of Plasmodium falciparum Dd2 growth in vitro; P. falciparum Dd2 growth, SYBR Green, 72 h; Potency, µM (doses to about 28.9 µM), without a hit: top-dose activity, negative = inhibition, actives largely listed as inhibitors; 4.3% of 120,000 active; active means well fitted inhibition curve with a large enough effect;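 further: plate controls were DMSO vehicle for no effect and reference drug for full effect; nearly all actives have a fitted effect of over 65% in size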
#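 Readout: SYBR Green fluorescence, 485 nm excitation, 535 nm emission, after ~16 h lysis at 37C. Before that, Dd2-infected red cells (2.5% hematocrit) grew 72 h with compound, 29 uM top final concentration.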
# Numbers without * were called inactive; i = inactive; [ ] = another dose, or the depositor's remark. The entries come from a sample that favours hits as a whole. Potency means the concentration at half of the fitted maximal effect.
SMILES,Pf Dd2 growth
O=C1CCC2(C(=O)NCC3CC3)CCCC=C2N1c1ccccc1 (centres undefined),-22%
CSc1cccc(NC(=O)NC[C@H]2C[C@@H]3CCN2C[C@@H]3CN2CCSCC2)c1,10µM*
Clc1ccc(CN2CCN(c3ncnc4sc5c(c34)CCCC5)CC2)cc1Cl,44%
Cc1[nH]cnc1CN1CCN(C2CCCC2)CC(C(=O)O)C1 (centres undefined),-8%
CCOc1ccc(CC(=O)NCCc2csc(-c3ccc(C)cc3)n2)cc1,10µM*
COc1ccc2c(CNCc3ccc(C)o3)c(C(=O)O)n(Cc3ccccc3)c2c1,-16%
Cc1cc(C(=O)N2CCN(c3ccccc3)CC2)c2c(C)nn(-c3cccc(F)c3)c2n1,16%
Cc1noc(C)c1C(=O)N1Cc2ccccc2CC2(CCN(C)C2)C1 (centres undefined),10µM*
CCC(C)Nc1sc(S(=O)(=O)CC)nc1S(=O)(=O)c1ccc(C)cc1 (centres undefined),13µM*
O=C(CC1CCCC1)N1[C@H]2CC[C@@H]1c1cnc(-c3ccccc3)nc1C2,13µM*
Cc1cnn(CCC(=O)N[C@@H]2CN(Cc3ccccn3)C[C@H]2CN(C)C)c1,29%
Nc1c(C(=O)Nc2cccc(Br)c2)sc2nc3c(cc12)N1CCC3CC1,i
Cc1ccc(C2(O)CCN(CC(c3ccccc3)c3ccccc3)CC2)nc1,2.8µM*
COC[C@@H]1CN(Cc2ccc(OC)c(C)c2)C[C@H]1C(=O)NC1CC1,-2%
COc1ccc2[nH]c3c(c2c1)CCNC31CCN(C(=O)C2CCN2C2CCCCC2)CC1 (centres undefined),13µM*
O=C(C1CCCC1)N1CC2(CCCCN2C2COC2)Cc2ccccc21 (centres undefined),21%
CCN1C(=O)C2(CCN(C(=O)CC(C)C)CC2)c2ccccc21,11%
CN1C[C@@H]2CCCN3CCC[C@@H]([C@H]23)[C@H]1CCCC(=O)NCC1CC1,-5%
CC(C)CCNC(=O)c1cnc2n1CCN(Cc1ccc(C(C)C)cc1)CC2,-16%[44.1 µM]
FC(F)(F)c1cccc(C2=NOC3(CCN(Cc4cccc5ccccc45)CC3)C2)c1,-13%
COCCOC1CCN(C(=O)c2ccc3oc(-c4cccc(F)c4)nc3c2)CC1,-6%
CCOc1ccc(-c2cc3c(=O)n(CCNC(=O)c4ccc(Cl)cc4)ccn3n2)cc1,0%
COCC(=O)NC[C@@H]1C=C(C)[C@H](Cc2nc3ccccc3n2C)C[C@H]1C(C)C,10µM*
CCCC(=O)N1Cc2ccccc2CC2(CCCN2Cc2ccncc2)C1 (centres undefined),8.9µM*
Cc1ccc(NC(=O)N2CCN(c3nnnn3-c3cccc(C(C)C)c3)CC2)cc1F,11µM*
SMILES,Pf Dd2 growth
CCOc1ccc(CC(=O)NCCc2csc(-c3ccc(Cl)cc3)n2)cc1,i
CC(=O)N1Cc2ccccc2CC2(CCCCN2CC2CCOCC2)C1 (centres undefined),-17%
COc1ccc(S(=O)(=O)N2CCCC(Cn3c(C)nc4cccnc43)C2)cc1 (centres undefined),i
CNC(=O)[C@H]1C[C@H](Oc2ccccc2)CN1Cc1ccc(OC(F)(F)F)cc1,i
CC(C)(CC(=O)O)CC(=O)N1C[C@@H]2C[C@H](C1)c1ccc(-c3cc4ccccc4s3)c(=O)n1C2,i
CCOc1ccc(N2CC(c3nc4ccccc4n3CCCOc3ccccc3)CC2=O)cc1 (centres undefined),13µM*
COc1ccc(NC(=O)N2CCC3(CC2)SCC(=O)N3Cc2ccco2)c(OC)c1,i
CCOc1ccc(NC(=O)c2c(NC(=O)c3cccs3)sc3c2CCC(C(C)(C)C)C3)cc1 (centres undefined),-17%
CCOC(=O)N1CCN(Cc2nc3cc(NC(=O)CC(C)C)ccc3n2C(C)C)CC1,11µM*
O=C(c1ccc(C(F)(F)F)cc1)N1CCN2C(=O)N(C3CCOCC3)C[C@H]2C1,1%[44.1 µM]
O=C(c1ccccc1)N1CCC2(CN[S+](=O)([O-])c3cccnc3O2)C1 (centres undefined),48%
CN(Cc1cccnc1)c1nc2c(c(=O)[nH]1)CCN(Cc1ccc3[nH]ccc3c1)CC2,40%[5.79 µM]
COc1ccc(F)cc1-c1ccccc1C=O,16%[44.1 µM]
COc1cc2c(cc1OCc1ccccc1)N(C(=O)[C@@H]1CCCO1)CC21CCN(C)CC1,i
O=C(c1ccc2c(c1)OCO2)N1CCN2C(=O)N(Cc3ccccc3)C(=O)[C@H]2C1,-16%[44.1 µM]
CCN(CC)C(=O)Cn1c(C)ccc(NS(=O)(=O)c2ccc(C)cc2)c1=O,9%
COCCC(=O)N1CCC(C2CCN(S(C)(=O)=O)CC2)C1 (centres undefined),26%
Cc1cccc(-n2nc(-c3c(C)nc4scc(CC(=O)NC5CCCCC5)n4c3=O)cc2C)c1C,-6%
COCC(=O)Nc1cc(C(=O)N2CCc3cc(OC)c(OC)cc3C2)c2c(c1)nc(C1CCC1)n2C,i
Cc1cc(N2CCN(CC3(O)CNCCOC3)CC2)n2ncnc2n1 (centres undefined),-1%
COC[C@H]1CCCN1Cc1cn(-c2ccccc2C)nc1-c1ccc(OC)c(F)c1,i
CN1C(=O)CC(C(=O)O)C12CCN(Cc1cnn(-c3ccc(F)cc3)c1)CC2 (centres undefined),-3%
CN1C(=O)CC(C(=O)O)C12CCN(C(=O)NCCc1ccccc1F)CC2 (centres undefined),-3%
COc1ccc(C(=O)N2C[C@@H](Oc3cccnc3)C[C@H]2C(N)=O)c(OC)c1,8%
O=C(O)Cn1ccc2cc(OCC3CCN(C(=O)C4CCCC4)CC3)cnc21,i
SMILES,Pf Dd2 growth
COc1ccc(CN2CCCCC23Cc2ccccc2CNC3=O)cc1OC (centres undefined),-17%
O=C1NCc2ccccc2CC12CCCCN2Cc1cccc(F)c1 (centres undefined),-29%
Cc1ccccc1-n1nc(C)c(CCC(=O)N(C)C(C)C)c1Oc1ccccc1F,6.3µM*
O=C(NCc1cccc2[nH]ccc12)C1CCCN(C2CCN(C(=O)C3CC3)CC2)C1 (centres undefined),-6%
CCOC(=O)c1ccc(NC(=O)c2c(NCc3ccc(OC)c(OC)c3OC)sc3c2CCC(C)C3)cc1 (centres undefined),10µM*
CC(C)CCN1C(=O)CC[C@]2(C(=O)NCc3ccncc3)CCCC[C@@H]12,10%
Cc1ccsc1CN1CCc2nc(N3CCN(C)CC3)[nH]c(=O)c2CC1,i[5.79 µM]
COc1ccc(-c2cc(N3CCCN(C(=O)c4cnccn4)CC3)n[nH]2)cc1,i
COc1ccc(CCC(=O)N[C@@H]2CN(c3ccncn3)C[C@H]2CN(C)C)cc1,24%
CCc1ccc2c(c1)NC(c1ccc(F)cc1)=NC(c1ccncc1)=N2,-13%
O=C(c1ccncc1)N1CC[C@H]2COC(=O)N2c2cc(F)ccc2C1,18%[44.1 µM]
Cc1nc2c(c(-c3ccc(O)cc3)n1)CN(Cc1ccc(F)cc1)CC2,-6%
CC(=O)N1CC2(CCN(Cc3ccccn3)C2)Cc2ccccc21 (centres undefined),-1%
CCCC(=O)N1CCN(C2CCN(CCc3ccccc3)C2=O)CC1 (centres undefined),-2%

# Screens (PubChem BioAssay)
